# Source: PubChem BioAssay (NCATS)
# Results filed as inconclusive are left out. Unmarked numbers belong to inactive results. Activity calls are given as the source filed them. Calls follow the shape of the dose curve; as a rule, active = well fitted curve in the direction sought with a large enough effect; inconclusive = small, poorly fitted or top-dose-only effect, or another doubt; inactive = no such curve, though single readings can be large; an effect the other way counts as inactive or inconclusive.
# Experiments:
# [1] = system: Zika virus NS2B-NS3 protease (linked construct); assay: Confirmatory screen NINDS AMC qHTS for Zika virus inhibitors (AID 1347152); also: nearly all actives have a fitted effect of over 70% in size; also: potency is read from the fitted curve at half-maximal effect
# Procedure, shortened: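 IC50s from 4-parameter Hill fits of percent inhibition, based on AMC fluorescence gain (340/450 nm) over 15 min with 10 microM Bz-Nle-KRR-AMC. Enzyme: 1 nM linked NS2B-NS3 in Tris-HCl pH 8.0; 15-min compound preincubation.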
# [2] = system: Zika virus NS2B-NS3 protease (unlinked complex); assay: Confirmatory screen GU AMC qHTS for Zika virus inhibitors (AID 1347153); also: nearly all actives have a fitted effect of over 70% in size;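 as to Potency: enzyme at 25 nM with substrate at 10 µM below its Km of 18.3 µM; potency is read from the fitted curve at half-maximal effect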
# Procedure, shortened: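 Compounds were preincubated 15 min at room temperature with 25 nM noncovalent NS2B-NS3 protease at pH 8.0; AMC substrate added at 10 microM and 15-min fluorescence gain (340/450 nm) converted to percent inhibition, fitted 4-parameter.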
# [3] = ZIKV-mCherry secondary qHTS for Zika virus inhibitors (AID 1347158); also: top concentration of the series differs between compounds
# Procedure, shortened: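 After overnight seeding at 37 °C, Vero cells receive compound and then ZIKV-mCherry (MOI 1). Following 48-72 h infection, cells are fixed, counterstained with Hoechst, and imaged; percent infected cells is derived from an mCherry intensity cut-off of 450 RFU.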
# [4] = system: Zika virus NS2B-NS3 protease (unlinked complex); assay: Primary screen GU Rhodamine qHTS for Zika virus inhibitors: Unlinked NS2B-NS3 protease assay (AID 1347159); also: nearly all actives have a fitted effect of over 60% in size; also: potency is read from the fitted curve at half-maximal effect
# Procedure, shortened: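 Percent inhibition derives from the 15-min fluorescence change (ex 480, em 540 nm), normalized to no-enzyme and no-inhibitor wells. Reactions contained 25 nM NS2B-NS3 complex and 1.5 microM substrate in 10 mM Tris-HCl pH 8.0.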
# [5] = system: Zika virus NS2B-NS3 protease (linked construct); assay: Primary screen NINDS Rhodamine qHTS for Zika virus inhibitors (AID 1347160); also: nearly all actives have a fitted effect of over 55% in size; also: potency is read from the fitted curve at half-maximal effect
# Procedure, shortened: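 In 10 mM Tris-HCl pH 8.0 containing 0.01% Tween 20, linked NS2B-NS3 protease (25 nM final) is exposed to test compounds for 15 min. Cleavage of 1.5 microM Rhodamine110 substrate is tracked by fluorescence over 15 min.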
# [6] = Confirmatory screen NINDS Rhodamine qHTS for Zika virus inhibitors (AID 1347161); also: potency is read from the fitted curve at half-maximal effect; nearly all actives have a fitted effect of over 60% in size
# Procedure, shortened: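 Percent inhibition, normalized to uninhibited and enzyme-free controls, is fitted to a 4-parameter Hill equation. Fluorescence change comes from a 15-min cleavage of 1.5 microM bis-peptide Rhodamine110 substrate by 25 nM linked NS2B-NS3 at room temperature.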
# [7] = system: Zika virus NS2B-NS3 protease (linked construct); assay: 384 well plate NINDS Rhodamine confirmatory qHTS for Zika virus inhibitors (AID 1347164);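 also: fluorescence from protease cleavage of Ac-LKRR-rhodamine 110 substrate; nearly all actives have a fitted effect of over 65% in size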; also: potency is read from the fitted curve at half-maximal effect
# Procedure, shortened: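 Fluorescence at 485/538 nm was measured 25 minutes after adding 10 microM Ac-LKRR-Rd substrate, in the dark at room temperature. The protease (5, 30 or 60 nM final) had been preincubated ~15 minutes with compound; aprotinin as control.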
# [8] = Vero cells viability qHTS for Zika virus inhibitors (AID 1347167)
# Procedure, shortened: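 Compounds were tested in concentration series on cells grown in DMEM containing 4% FBS. After 24 to 48 hours, cellular ATP was measured by luminescence with CellTiter Glo.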
# [9] = system: Zika virus NS2B-NS3 protease; assay: Primary screen GU AMC qHTS for Zika virus inhibitors (AID 1347154); also: nearly all actives have a fitted effect of over 70% in size; also: potency is read from the fitted curve at half-maximal effect
# Procedure, shortened: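 Fluorogenic AMC-substrate cleavage by noncovalent NS2B-NS3 protease complex (25 nM, pH 8.0 Tris buffer with Tween 20) followed for 15 minutes at room temperature (~20% conversion). Percent inhibition from ex340/em450 signal change, fitted by 4-parameter Hill equation.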
# [10] = system: Zika virus NS2B-NS3 protease (unlinked); assay: Optimization of GU AMC qHTS for Zika virus inhibitors: Unlinked NS2B-NS3 protease assay (AID 1347151); also: series mostly up to about 52 µM; nearly all actives have a fitted effect of over 80% in size
# Procedure, shortened: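 Fluorescence gain (340/450 nm) over 15 min at room temperature, ~20% conversion, gave percent inhibition fitted to a 4-parameter Hill equation; enzyme was unlinked NS2B-NS3 (25 nM final), pH 8.0 Tris buffer.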
smiles,measurement,setting,value
O=C(O)Cc1ccc2oc(-c3ccc(NC(=O)/C=C/c4ccc(Br)cc4)c(F)c3)nc2c1,Potency,[1],15.6 µM (active)
same,Potency,[2],13.9 µM (active)
same,Potency,[3],inactive
same,Potency,[4],3.16 µM (active)
same,Potency,[5],3.16 µM (active)
same,Potency,[6],2.21 µM (active)
same,Potency,[7],inactive
same,outcome,[8],inactive
O=C(O)/C=C/c1ccc(-c2ccc(O)c(C34CC5CC(CC(C5)C3)C4)c2)cc1,Potency,[1],35 µM (active)
same,Potency,[2],44.1 µM (active)
same,Potency,[4],2.24 µM (active)
same,Potency,[5],2.24 µM (active)
same,Potency,[6],1.24 µM (active)
same,Potency,[7],3.55 µM (active)
O=C(Nc1ccc(S(=O)(=O)Nc2nccs2)cc1)C(c1ccccc1)c1ccccc1,Potency,[3],inactive
same,Potency,[4],6.31 µM (active)
same,Potency,[5],7.08 µM (active)
same,Potency,[6],4.41 µM (active)
same,Potency,[7],50.1 µM (active)
same,outcome,[8],inactive
Cc1ccc(C)c(OCCn2cc(C(=O)O)c3ccccc32)c1,Potency,[4],39.8 µM (active)
Cc1cc(C(=O)N2CCCCc3ccccc32)ccc1CNC(=O)N1CCC[C@H]1C(=O)N(C)C,Potency,[4],inactive
Cc1ccc([N+](=O)[O-])cc1S(=O)(=O)N(C)/N=C/c1cnc2ccc(Br)cn12,Potency,[4],inactive
c1ccc(N2CCN(CCc3nn[nH]n3)CC2)cc1,Potency,[4],inactive
N#CC(c1ccnc(OCc2ccc(CN3CCOCC3)cc2)n1)c1nc2ccccc2s1 (stereo unspecified),Potency,[1],inactive
same,Potency,[2],inactive
same,Potency,[4],3.98 µM (active)
same,Potency,[5],7.94 µM (active)
same,Potency,[6],31.2 µM (active)
same,Potency,[7],5.01 µM (active)
same,outcome,[8],inactive
CC1(C)CCC(C)(C)c2cc(C3(c4ccc(C(=O)O)cc4)OCCO3)ccc21,Potency,[1],44.1 µM (active)
same,Potency,[2],39.3 µM (active)
same,Potency,[4],10 µM (active)
same,Potency,[5],5.62 µM (active)
same,Potency,[6],7.84 µM (active)
same,outcome,[8],inactive
CC(C)[N+]1(C)C2CCC1CC(OC(=O)C(CO)c1ccccc1)C2 (stereo unspecified),Potency,[9],inactive
same,Potency,[4],inactive
same,Potency,[5],inactive
CCOc1cc2ncc(C#N)c(Nc3ccc(F)c(Cl)c3)c2cc1NC(=O)/C=C/CN(C)C,Potency,[4],inactive
CC[C@]1(O)CC2CN(CCc3c([nH]c4ccccc34)[C@@](C(=O)OC)(c3cc4c(cc3OC)N(C)[C@H]3[C@@](O)(C(=O)OC)[C@H](OC(C)=O)[C@]5(CC)C=CCN6CC[C@]43[C@@H]65)C2)C1 (stereo partly specified),outcome,[10],inactive
same,Potency,[5],inactive
O=C(O)c1ccccc1NCCc1ccccc1,Potency,[9],31.6 µM (active)
Nc1ccccc1N,Potency,[9],inactive
CC(=O)N[C@H]1[C@H](O[C@H]2CC[C@@]3(C)C(CC[C@]4(C)C3CC=C3C5CC(C)(C)CC[C@]5(C(=O)O)[C@H](O)C[C@]34C)C2(C)C)O[C@H](CO[C@@H]2OC[C@H](O)[C@H](O)[C@H]2O[C@@H]2OC[C@@H](O)[C@H](O)[C@H]2O)[C@@H](O)[C@@H]1O (stereo partly specified),Potency,[4],inactive
CCC(C(=O)O)c1ccc(N2Cc3ccccc3C2=O)cc1 (stereo unspecified),Potency,[9],inactive
COc1cc(Nc2nc3ccccc3nc2NS(=O)(=O)c2ccc(NC(=O)c3ccc(OC)c(C)c3)cc2)cc(OC)c1,Potency,[1],12.4 µM (active)
same,Potency,[2],11.1 µM (active)
same,Potency,[4],2.82 µM (active)
same,Potency,[6],2.78 µM (active)
same,Potency,[7],22.4 µM (active)
same,outcome,[8],inactive
Cn1ncnc1COc1nn2c(-c3cc(F)ccc3F)nnc2cc1C(C)(C)C,Potency,[4],inactive
C=CC/C=C\C/C=C\CCCCCCCc1cccc(O)c1C(=O)O,Potency,[1],10.9 µM (active)
same,Potency,[2],6.85 µM (active)
same,Potency,[4],8.91 µM (active)
same,Potency,[5],3.98 µM (active)
same,Potency,[6],2.73 µM (active)
same,Potency,[7],inactive
same,outcome,[8],inactive
CC1=C(/C=C/C(C)=C\C=C\C(C)=C/C(=O)O)C(C)(C)CCC1,Potency,[4],20 µM (active)
COc1cc(O)c([C@@H](CC(=O)N2CC(C)CC(C)C2)c2ccc3c(c2)OCO3)c(OC)c1 (stereo partly specified),Potency,[4],inactive
CC(=O)O[C@@H]1[C@@H](O)[C@H](O[C@H]2CC[C@]34C[C@]35CC[C@]3(C)[C@@H]([C@@]6(C)CC[C@@H](C(C)(C)O)O6)[C@@H](O)C[C@@]3(C)[C@@H]5C[C@H](O[C@@H]3O[C@H](CO)[C@@H](O)[C@H](O)[C@H]3O)[C@H]4C2(C)C)OC[C@H]1O,Potency,[4],inactive
COc1ccc(C(=O)n2c(C)c(Cc3cccc(O[C@@H](C)C(=O)O)c3)c3cc(OC(F)(F)F)ccc32)cc1,Potency,[1],17.5 µM (active)
same,Potency,[2],22.1 µM (active)
same,Potency,[4],3.16 µM (active)
same,Potency,[6],1.11 µM (active)
same,Potency,[7],inactive
same,outcome,[8],inactive
C=C1CCC2C(C)(C)C(O)CCC2(C)C1CCC(C)CCO (stereo unspecified),Potency,[4],7.08 µM (active)
